This note sets out measurements from PubChem BioAssay AID2417 (National Center for Advancing Translational Sciences (NCATS), 2010).

In all, about 140,000 compounds went through this assay and about 4,300 (3.1%) were called active. Inconclusive results (about 21%) are left out. For the sample, actives were picked, then their nearest neighbours and some compounds at random. A number with no mark means an inactive call.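 Rule for the calls: active = readout at or below -70, meaning at least 70% loss of cells showing the perinucleolar compartment, a nuclear body marking cancer cells; inconclusive = readout between -30 and a set limit; inactive = the rest.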

A short description of this assay: High Content Assay for Compounds that inhibit the Assembly of the Perinucleolar Compartment.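 Note: plate controls were DMSO wells for no effect and camptothecin positive control wells for full effect.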 Conditions: PC3M PTB-GFP, PNC prevalence imaging, 16 h; at 10 µM; active compounds read low. In short, it runs like this:
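Read-out is percentage of cells bearing a perinucleolar compartment, from automated 20x imaging of fixed, Hoechst-stained PC3M PTB-GFP cells. Cells were seeded 4 h, then exposed 16 h to compound (23 nl of library stock) in duplicate plates.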
On to `CCOC(=O)C1=C(C)NC(=O)NC1c1ccccc1` (stereo unspecified), for which the activity change (PNC), negative = inhibition is 2.37%. With `COCCOC(=O)c1c(C)oc2cc(Br)c(OCC(N)=O)cc12` the figure was -7.11%. Turning to `Cc1ccc(/C(N)=N/OC(=O)COc2ccc(Cl)c(C)c2)cc1`, the activity change (PNC), negative = inhibition is 48.8%.

With `O=C(NC1CCCC1)C(NS(=O)(=O)c1ccc(Br)s1)c1ccccc1` (stereo unspecified), the activity change (PNC), negative = inhibition was 48.1%. As to `CCC1C=C(c2ccccc2)C=CN=C1N(CC)CC` (stereo unspecified), the activity change (PNC), negative = inhibition is -9.28%.

As to `COc1ccc(NC(=O)Nc2ccc3nsnc3c2)cc1`, the activity change (PNC), negative = inhibition is -27.5%.

Consider `N#C/C(=C/c1ccc(N2CCOCC2)o1)C(=O)N1CCOCC1`, for which the activity change (PNC), negative = inhibition was 61.9%.

In the case of `CCOC(=O)/C(=N\Nc1cc(Cl)ccc1Cl)N1CCN(C)CC1`, the activity change (PNC), negative = inhibition was -27.3%. With `COC(=O)c1cc(C(=O)OC)cc(N2C(=O)CC(N3CCN(c4ccccc4)CC3)C2=O)c1` (stereo unspecified) the figure was -94.7% (active); with `COc1cccc(-n2c(SCC(=O)c3c[nH]c4ccccc34)nc3ccccc3c2=O)c1`, -15.1%; with `Cc1ccc(N(C(=O)c2ccc(CN3CCOCC3)o2)C(C(=O)NCCC(C)C)c2cccs2)c(C)c1` (stereo unspecified), 4.19%.

Consider `Cc1cc(/C=C2\SC(=Nc3ccc(N4CCOCC4)cc3)N(C)C2=O)c(C)n1-c1cccnc1`, for which the activity change (PNC), negative = inhibition is -27.8%. As for `COc1ccc(Br)cc1CN(C)CC(=O)Nc1cc(Cl)cc(Cl)c1`, the activity change (PNC), negative = inhibition was 5.92%. As for `Cc1ccc(N2C(=O)C(NC(=O)c3c(F)cccc3F)(C(F)(F)F)C3=C2CC(C)(C)CC3=O)cc1` (stereo unspecified), the activity change (PNC), negative = inhibition is -6.53%. Regarding `COc1ccc(-c2cc(C(=O)NCc3ccco3)no2)cc1OC`, the activity change (PNC), negative = inhibition was -7.14%. With `Cc1cc(C)cc(OCC(=O)NNC(=O)CCN2C(=O)c3ccccc3C2=O)c1` the figure was 31.4%; with `CC(CNc1ccc([N+](=O)[O-])cc1)NC(=O)c1ccccc1Br` (stereo unspecified), 3.05%. With `Nc1nc(SCC(=O)NN(c2ccccc2)c2ccccc2)n[nH]1` the figure was 8.76%. Then `Cc1ccccc1NC(=O)c1ccc(COc2ccc3c(C)cc(=O)oc3c2)cc1`, with 90.9%; and `CS(=O)(=O)Nc1ccc(C(=O)N2CCCC2)cc1`, with 3.33%; and `CCOC(=O)CNC(=O)/C=C/c1c(Cl)cccc1Cl`, with -123% (active).

With `Cc1cccc(C(=O)OCC(=O)Nc2sc3c(c2C#N)CCC3)c1`, the activity change (PNC), negative = inhibition was 5.52%. Then `Cc1cccc(NC(=O)CN2C(=O)CNC2=O)c1`, with 48.7%. With `Cc1ccc(-c2cn3cc([N+](=O)[O-])ccc3n2)cc1` the figure was 19.9%; with `CCO/N=C(/C)c1c(O)cc(-c2ccccc2)n(-c2ccccc2)c1=O`, 36.7%; with `CC(=O)NC1C(Oc2ccc(C)cc2)OC2COC(c3ccco3)OC2C1O` (stereo unspecified), -119% (active). Then `Cc1noc(NS(=O)(=O)c2ccc(N/C=C/C(=O)c3ccccc3)cc2)c1C`, with 34.4%; and `O=C(Nc1ccccc1)N1CCN(Cc2ccccc2)CC1`, with 47.3%; and `CC1(C)CC(=O)NC=C(c2ccccc2)C1`, with 20.5%. Turning to `CCOc1ccccc1C(=O)NCCCn1ccnc1`, the activity change (PNC), negative = inhibition is 15.6%. Then `Cc1cc(Oc2ccc(Cl)cc2)nc(SCC(=O)c2ccccc2)n1`, with 16.7%; and `CCNS(=O)(=O)c1ccc(NC(=O)Nc2cccc(C(F)(F)F)c2)cc1`, with -8.69%. Then `COc1ccccc1-c1nnc(NC(=O)c2ccc3ncsc3c2)o1`, with -121% (active); and `Cc1ccc2c(c1)C(c1ccccc1)N(C(=O)c1ccc(S(=O)(=O)N3CCOCC3)cc1)CC(=O)N2` (stereo unspecified), with 7.14%; and `O=C(O)C1CC(=O)N(Cc2cccnc2)C1` (stereo unspecified), with -9.97%. With `COc1cc(NS(=O)(=O)c2ccc(N=Cc3c(C)[nH]n(-c4ccccc4)c3=O)cc2)nc(OC)n1` the figure was -26.4%; with `Cc1ccc(C(=O)c2c(NC(=O)c3ccccc3)sc(C)c2C)cc1`, 71.1%; with `CCc1ccccc1NC(=O)CN(C)C(=O)COc1ccc(C)nc1[N+](=O)[O-]`, -8.07%.

As to `CCOC(=O)COc1ccc([N+](=O)[O-])cc1`, the activity change (PNC), negative = inhibition was 14.3%. With `O=C(Nc1cccc(Cl)c1)Nc1ccccc1NS(=O)(=O)c1cccs1` the figure was -1.43%; with `O=C1/C(=C\c2cccnc2)CN(Cc2ccccc2)C/C1=C\c1cccnc1`, -112% (active). `COc1ccc(-c2c(C(C)=O)c(C)nc3sc4c(=O)n(-c5ccc(C)cc5)nnc4c23)cc1`: the activity change (PNC), negative = inhibition is -106% (active).

Turning to `O=C1NC(=Nc2ccc(Cl)cc2)SC1Cc1cccc(Cl)c1Cl` (stereo unspecified), the activity change (PNC), negative = inhibition was 66.6%. Then `CCCCN(C)C(=O)C1CCN(Cc2ccccn2)CC1`, with -84.5% (active). Regarding `O=C(/C=C/c1cccc([N+](=O)[O-])c1)NCCSCc1ccco1`, the activity change (PNC), negative = inhibition is -113% (active). With `C=C(C)c1cccc(C(C)(C)NC(=O)NC2CCCC2)c1` the figure was 24%.
